Assay results as given in PubChem BioAssay (NCATS).
Inconclusive results are not listed. The source made the active and inactive calls. Unless noted, calls come from the whole dose curve; as a rule, active = well fitted curve in the direction sought with a large enough effect; inconclusive = small, poorly fitted or top-dose-only effect, or another doubt; inactive = no such curve, though single readings can be large; an effect the other way counts as inactive or inconclusive.

What was measured:
[1] = target: Cytochrome P450 1A2 (Homo sapiens) (UniProt P05177); experiment: p450-cyp1a2 (AID 410; calls by dose curve; note: potency is the fitted concentration of half-maximal effect)
Outline: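 O-Demethylation of luciferin 6' methyl ether by human CYP1A2 is monitored as luciferase luminescence. Substrate sits at Km (100uM); enzyme is 20nM. Values are scaled to 57 uM furafylline as maximal inhibition.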

[2] = NFAT Signaling Pathway (AID 444; active = well fitted curve in either direction with a large enough effect, not every such curve was filed as active;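 note: carbachol stimulus at about its EC50 of 1 µM final; % is set by controls: 0 for no effect and ±100 for the full control effect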); settings: Jurkat NFAT-bla M1, carbachol, beta-lactamase ratio, 5 h; at 7.69 µM (top of the series) unless noted
Outline: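 Read-out: CCF4 FRET ratio (460 nm/530 nm) after 1 h RT dye loading, used for %activity and AC50 from titration series. Cells: Jurkat NFAT-β-lactamase/M1 line, treated with compound plus 1 uM carbachol for 5 h, 37 °C.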

[3] = Stat Signaling Pathway (AID 446; active = well fitted curve in either direction with a large enough effect, not every such curve was filed as active;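 note: ME-180 cervical cancer cells given 40 pM IL-6 alongside compound; SIE-controlled beta-lactamase reporter measured as 460/530 nm FRET emission ratio; % is set by controls: 0 for no effect and ±100 for the full control effect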); settings: ME-180 (cervical carcinoma) SIE beta-lactamase reporter, IL-6 stimulated, 5 h; at 7.69 µM (top of the series) unless noted
Outline: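 FRET read-out (405 nm excitation, 460/530 nm emission) of a beta-lactamase reporter under a STAT-inducible element in ME-180 cervical carcinoma cells. Cells with compound receive 40 pM IL-6 for 5 h. Values are normalised to AC90 stimulation and AC90 JAK-inhibitor controls.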

[4] = target: Glucocorticoid receptor (Homo sapiens) (UniProt P04150); experiment: GR-EFC Redistribution (AID 451; calls by dose curve; note: potency is the fitted concentration of half-maximal effect); settings: CHO-K1 GR-EFC translocation, beta-gal luminescence, 2 h
Sequence of Glucocorticoid receptor (Homo sapiens) (P04150 whole entry, looked up, the tested form may be a part): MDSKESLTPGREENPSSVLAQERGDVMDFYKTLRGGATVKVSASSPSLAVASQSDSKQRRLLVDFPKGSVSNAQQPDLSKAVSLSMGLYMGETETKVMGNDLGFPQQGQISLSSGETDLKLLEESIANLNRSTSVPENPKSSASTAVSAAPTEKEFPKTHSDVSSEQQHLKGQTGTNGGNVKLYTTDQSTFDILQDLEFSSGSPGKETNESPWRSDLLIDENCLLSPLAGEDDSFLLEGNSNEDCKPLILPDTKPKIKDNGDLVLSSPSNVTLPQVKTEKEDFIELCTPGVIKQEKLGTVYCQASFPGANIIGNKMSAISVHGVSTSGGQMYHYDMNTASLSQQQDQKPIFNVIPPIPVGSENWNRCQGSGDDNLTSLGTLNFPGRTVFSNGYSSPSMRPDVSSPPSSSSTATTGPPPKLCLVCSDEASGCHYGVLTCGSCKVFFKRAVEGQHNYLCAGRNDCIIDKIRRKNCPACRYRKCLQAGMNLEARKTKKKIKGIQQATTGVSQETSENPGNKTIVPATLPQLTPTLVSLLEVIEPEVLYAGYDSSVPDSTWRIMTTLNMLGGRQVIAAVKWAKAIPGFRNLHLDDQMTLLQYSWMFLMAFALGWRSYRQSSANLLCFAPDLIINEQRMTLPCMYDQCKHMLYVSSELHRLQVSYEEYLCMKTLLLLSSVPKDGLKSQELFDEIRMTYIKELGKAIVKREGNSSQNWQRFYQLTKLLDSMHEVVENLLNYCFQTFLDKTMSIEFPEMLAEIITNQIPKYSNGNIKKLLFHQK
Outline: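 Translocation of GR-ED fusion to nuclear EA restores b-gal, read by luminescence after 1 h room-temperature detection. Engineered CHO-K1 biosensor cells, 1,000/well, exposed 2 h at 37 C to titrations up to 46 uM final.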

[5] = target: Mitogen-activated protein kinase 10 (Mus musculus) (UniProt Q61831); experiment: JNK3 AlphaScreen Assay (AID 530; active = well fitted curve in either direction with a large enough effect, not every such curve was filed as active;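 note: kinase came from lysate of stimulated human HepG2 cells; signal reports phosphorylation of biotinylated GST-cJun 1-79 at Ser73 with 10 µM ATP; % is set by controls: 0 for no effect and ±100 for the full control effect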)
Outline: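 qHTS titrations with 15 min compound pre-incubation before adding ATP (10 uM final). Read-out: AlphaScreen of Ser73-phosphorylated biotin-GST-cJun using HepG2 lysate JNK3 activated by IL-1β and TNFα.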

[6] = target: 3',5'-cyclic-AMP phosphodiesterase 4B (Homo sapiens) (UniProt Q07343); experiment: qHTS Assay for Inhibitors of PDE-IV (AID 607; active = well fitted activation curve with a large enough effect in the main read-out, with a control signal flat, not every such curve was filed as active; note: % of control where 0% means no effect)
Sequence of 3',5'-cyclic-AMP phosphodiesterase 4B (Homo sapiens) (Q07343 whole entry, looked up): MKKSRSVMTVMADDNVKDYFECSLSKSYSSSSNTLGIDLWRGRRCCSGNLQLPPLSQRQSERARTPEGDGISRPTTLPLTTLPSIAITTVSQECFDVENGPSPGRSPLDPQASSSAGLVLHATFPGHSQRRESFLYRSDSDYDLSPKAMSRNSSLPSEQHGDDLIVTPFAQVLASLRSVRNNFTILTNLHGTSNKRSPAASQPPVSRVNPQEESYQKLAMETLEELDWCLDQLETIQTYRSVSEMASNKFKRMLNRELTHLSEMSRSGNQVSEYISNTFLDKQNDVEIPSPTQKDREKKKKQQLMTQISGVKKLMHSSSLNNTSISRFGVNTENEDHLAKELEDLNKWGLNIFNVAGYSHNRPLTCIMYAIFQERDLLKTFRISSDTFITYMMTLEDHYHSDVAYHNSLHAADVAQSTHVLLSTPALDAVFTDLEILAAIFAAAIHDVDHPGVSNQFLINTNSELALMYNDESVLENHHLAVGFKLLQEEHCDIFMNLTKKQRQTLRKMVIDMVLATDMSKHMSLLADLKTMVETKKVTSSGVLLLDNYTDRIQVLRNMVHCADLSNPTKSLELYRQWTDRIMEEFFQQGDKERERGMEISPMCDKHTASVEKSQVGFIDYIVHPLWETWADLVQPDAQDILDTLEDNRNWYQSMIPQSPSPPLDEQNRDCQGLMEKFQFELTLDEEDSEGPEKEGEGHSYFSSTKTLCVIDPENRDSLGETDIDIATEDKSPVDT
Outline: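 Cell-based read-out of cAMP via a modified cyclic nucleotide-gated channel and membrane potential dye (535/590 nm) in HEK293 cells expressing PDE4 endogenously. Compounds tested up to 22.9 uM final; 100 uM RO 20-1724 reference.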

[7] = target: Guanine nucleotide-binding protein G(i) subunit alpha-1 (Homo sapiens) (UniProt P63096); experiment: qHTS Assay for Inhibitors of RGS12 GoLoco Motif Activity (Green Fluorophore) (AID 879);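 note: 0% = labeled peptide with Gαi1 and full inhibition = labeled peptide alone without protein; negative values mean loss of peptide binding seen as reduced polarization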
Outline: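 A drop in FITC polarization marked displacement of the FITC-tagged RGS12 GoLoco peptide (10 nM) from Gαi1 (50 nM). Compounds were incubated 10 min at room temperature in Tris pH 7.5 buffer containing 150 mM NaCl, 0.1 mM GDP and 0.05% NP40; unlabeled peptide titration served as control.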

[8] = qHTS Assay for Identification of Small Molecule Antagonists for NFkB Signaling Pathway (AID 895; active = well fitted inhibition curve with a large enough effect in the signal ratio, with a control signal flat, not every such curve was filed as active; the % refers to the signal ratio; note: % is set by controls: 0 for no effect and ±100 for the full control effect)
Outline: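 Beta-lactamase reporter read-out (460 and 530 nm emission ratio, 405 nm excitation, 2 hrs substrate loading RT) after 5 hr stimulation with 10 pM TNF alpha in compound-treated NFkB-bla ME-180 cells in low-serum medium.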

[9] = target: Muscarinic acetylcholine receptor M1 (Rattus norvegicus) (UniProt P08482); experiment: qHTS Assay for Antagonists of Acetylcholine Muscarinic M1 Receptor: Measurement of IP-One Response (AID 944); note: nearly all actives have a fitted effect of over 75% in size
Sequence of Muscarinic acetylcholine receptor M1 (Rattus norvegicus) (P08482 whole entry, looked up): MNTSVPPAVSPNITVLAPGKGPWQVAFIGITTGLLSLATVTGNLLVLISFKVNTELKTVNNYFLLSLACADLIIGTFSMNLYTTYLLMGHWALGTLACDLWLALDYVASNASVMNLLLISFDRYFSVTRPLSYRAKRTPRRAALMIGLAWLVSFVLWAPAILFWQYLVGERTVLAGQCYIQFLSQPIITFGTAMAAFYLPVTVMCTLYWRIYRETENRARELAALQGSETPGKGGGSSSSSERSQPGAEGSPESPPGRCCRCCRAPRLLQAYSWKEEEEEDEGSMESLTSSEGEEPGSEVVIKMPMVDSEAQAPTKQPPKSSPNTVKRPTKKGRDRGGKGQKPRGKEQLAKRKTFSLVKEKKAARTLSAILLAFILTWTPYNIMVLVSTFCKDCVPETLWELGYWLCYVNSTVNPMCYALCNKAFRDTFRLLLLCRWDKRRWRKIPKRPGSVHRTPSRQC
Outline: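 Antagonist mode with rat M1 receptor transfected into CHO cells. Compound is added first for 10 min, carbachol at its EC80 follows for 30 min, and lysis reagents then allow TR-FRET detection of accumulated IP1.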

[10] = target: Pyruvate kinase (Leishmania mexicana) (UniProt Q27686); experiment: qHTS Validation Assay for Inhibitors of Leishmania Mexicana Pyruvate Kinase (AID 945);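 note: 0% = DMSO only neutral control wells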
Sequence of Pyruvate kinase (Leishmania mexicana) (Q27686 2-499 E452W): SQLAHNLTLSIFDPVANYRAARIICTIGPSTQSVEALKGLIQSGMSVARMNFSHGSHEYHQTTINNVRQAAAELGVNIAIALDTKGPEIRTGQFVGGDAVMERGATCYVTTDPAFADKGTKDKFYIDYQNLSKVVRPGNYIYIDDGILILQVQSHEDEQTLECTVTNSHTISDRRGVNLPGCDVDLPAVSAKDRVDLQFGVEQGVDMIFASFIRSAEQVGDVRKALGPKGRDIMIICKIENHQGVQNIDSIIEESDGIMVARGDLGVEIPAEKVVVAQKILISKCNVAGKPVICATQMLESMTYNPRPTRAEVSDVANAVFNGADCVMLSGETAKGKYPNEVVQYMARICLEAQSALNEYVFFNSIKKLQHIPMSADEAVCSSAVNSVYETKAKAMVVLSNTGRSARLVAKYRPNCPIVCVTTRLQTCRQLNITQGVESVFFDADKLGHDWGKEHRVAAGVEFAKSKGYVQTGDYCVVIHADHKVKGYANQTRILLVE
Outline: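 Luminescent ATP detection (PKLight) after a 1 h room-temperature reaction of 0.2 nM LmPYK E451W mutant with 0.5 mM PEP and 0.1 mM ADP at pH 7.2. Activity is normalized to DMSO-only control wells.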

[11] = target: Pyruvate kinase PKM (Homo sapiens) (UniProt P14618); experiment: qHTS Assay for Activators of Human Muscle Pyruvate Kinase (AID 954; active = well fitted curve in the direction sought with a large enough effect, not every such curve was filed as active;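 note: 0% = uninhibited enzyme and -100% = no enzyme or full thiadiazolimine inhibition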)
Outline: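 ATP production by PKM2 detected via luciferase luminescence after 1 h room-temperature reaction (0.1 nM enzyme, PEP at Km 0.5 mM, ADP 0.1 mM, pH 7.2 imidazole buffer). Inhibition scaled to no-enzyme control; activation referenced to 0.3 nM enzyme wells.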

[12] = target: Alpha-galactosidase A (Homo sapiens) (UniProt P06280); experiment: Counterscreen for Glucocerebrosidase Inhibitors: qHTS Assay for Human alpha-Galactosidase at pH 4.5 (AID 992); note: 0% is about no effect
Outline: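 Fluorogenic 1536-well qHTS at pH 4.5 (citrate, Tween-20): 2 nM enzyme, 80 uM 4-MU-alpha-galactoside, 20 min room temperature, NaOH/glycine stop. Titration 0.7 nM to 77 uM, data normalized to no-enzyme and full-activity controls, Hill-fitted AC50.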

[13] = target: alpha-glucosidase (Oryza sativa, rice) (UniProt Q653V4); experiment: Counterscreen for Glucocerebrosidase Inhibitors: qHTS Assay for Rice alpha-Glucosidase at pH 5.0 (AID 997);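 note: 0% = full activity with enzyme and -100% = basal without enzyme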
Outline: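 Endpoint fluorogenic assay at pH 5.0: compounds (0.7 nM to 77 uM) titrated against 4 nM rice enzyme and 400 uM 4-MU-alpha-glucoside for 20 min at room temperature; NaOH/glycine stop, read ex 365/em 440 nm, Hill-fitted AC50.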

[14] = Validation of Assay for Modulators of Lamin A Splicing (AID 1459; active = well fitted curve in the direction sought with a large enough effect in the signal ratio; the % refers to the signal ratio;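 note: cells exposed to compound for two days before reading; 0% is about no effect; ratio rise marks activators and ratio drop marks inhibitors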)
Outline: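 HeLa S3 lamin A-EGFP/DsRed2 stable clone, 600 cells/well, Opti-MEM 2% FBS; compounds by pin tool; 48 hrs, 37 °C/5% CO2; Acumen 488 nm scan, objects 10-100 um; GFP/RFP intensity ratio.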

[15] = target: DNA repair nuclease/redox regulator APEX1 (Homo sapiens) (UniProt P27695); experiment: qHTS Validation Assay for Inhibitors of the Human Apurinic/apyrimidinic Endonuclease 1 (APE1) (AID 1705)
Sequence of DNA repair nuclease/redox regulator APEX1 (Homo sapiens) (P27695 whole entry, looked up): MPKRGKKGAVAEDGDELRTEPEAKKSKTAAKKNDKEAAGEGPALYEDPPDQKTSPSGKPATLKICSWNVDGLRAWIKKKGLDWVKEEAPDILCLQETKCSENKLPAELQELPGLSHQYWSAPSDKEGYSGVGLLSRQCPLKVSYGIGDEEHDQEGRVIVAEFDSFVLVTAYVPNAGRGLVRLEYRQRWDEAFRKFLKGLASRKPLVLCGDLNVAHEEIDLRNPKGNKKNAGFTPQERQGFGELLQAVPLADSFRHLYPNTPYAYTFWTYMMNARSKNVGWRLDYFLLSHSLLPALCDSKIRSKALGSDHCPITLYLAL
Outline: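 qHTS, 1536-well. APE1 + cpd 15 min RT → 50 nM TAMRA/BHQ-2 THF-abasic dsDNA substrate → kinetic fluorescence, 3 reads/60 s; delta(read3−read1) = reaction progress. No-enzyme buffer = negative control.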

[16] = Counterscreen for APE1 Inhibitors: Fluorescent Dye Displacement Validation Assay (AID 1707);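 note: plate controls were ThO with dsDNA and no compound for no effect and ThO without dsDNA for full effect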
Outline: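 Counterscreen flags promiscuous DNA binders: compounds displacing ThO from duplex DNA (abasic THF site, 50 nM) reduce 540 nm emission (480 nm excitation). ThO 250 nM final; Tris-HCl pH 7.5 with NaCl, MgCl2 and Tween-20.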

[17] = qHTS for differential inhibitors of proliferation of Plasmodium falciparum line 7G8 (AID 1815);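 note: potency is the fitted concentration of half-maximal effect; parasite growth measured after three days of incubation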
[18] = qHTS for differential inhibitors of proliferation of Plasmodium falciparum line GB4 (AID 1816); settings: Potency: Plasmodium falciparum GB4 proliferation inhibition;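 note: potency is the fitted concentration of half-maximal effect; parasite growth measured after 72 h incubation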
[19] = qHTS for differential inhibitors of proliferation of Plasmodium falciparum line 3D7 (AID 1876); note: potency is the fitted concentration of half-maximal effect
[20] = qHTS for differential inhibitors of proliferation of Plasmodium falciparum line D10 (AID 1877);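 note: potency is the fitted concentration of half-maximal effect; parasites grown with compound for 72 h before DNA staining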
[21] = qHTS for differential inhibitors of proliferation of Plasmodium falciparum line W2 (AID 1883); settings: Potency: Plasmodium falciparum W2 proliferation inhibition;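 note: potency is the fitted concentration of half-maximal effect; parasites grown with compound for 72 h before lysis and staining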
[22] = qHTS for differential inhibitors of proliferation of Plasmodium falciparum line HB3 (AID 1886); settings: Potency: Plasmodium falciparum HB3 proliferation inhibition;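 note: potency is the fitted concentration of half-maximal effect; parasites grown with compound for 72 h before SYBR Green readout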
[23] = target: ATP-dependent DNA helicase Q1 (Homo sapiens) (UniProt P46063); experiment: qHTS Validation Assay for Inhibitors of RecQ-Like Dna Helicase 1 (RECQ1) (AID 2353);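 note: plate controls were DMSO vehicle for no effect and enzyme-free control for full effect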
Sequence of ATP-dependent DNA helicase Q1 (Homo sapiens) (P46063 whole entry, looked up): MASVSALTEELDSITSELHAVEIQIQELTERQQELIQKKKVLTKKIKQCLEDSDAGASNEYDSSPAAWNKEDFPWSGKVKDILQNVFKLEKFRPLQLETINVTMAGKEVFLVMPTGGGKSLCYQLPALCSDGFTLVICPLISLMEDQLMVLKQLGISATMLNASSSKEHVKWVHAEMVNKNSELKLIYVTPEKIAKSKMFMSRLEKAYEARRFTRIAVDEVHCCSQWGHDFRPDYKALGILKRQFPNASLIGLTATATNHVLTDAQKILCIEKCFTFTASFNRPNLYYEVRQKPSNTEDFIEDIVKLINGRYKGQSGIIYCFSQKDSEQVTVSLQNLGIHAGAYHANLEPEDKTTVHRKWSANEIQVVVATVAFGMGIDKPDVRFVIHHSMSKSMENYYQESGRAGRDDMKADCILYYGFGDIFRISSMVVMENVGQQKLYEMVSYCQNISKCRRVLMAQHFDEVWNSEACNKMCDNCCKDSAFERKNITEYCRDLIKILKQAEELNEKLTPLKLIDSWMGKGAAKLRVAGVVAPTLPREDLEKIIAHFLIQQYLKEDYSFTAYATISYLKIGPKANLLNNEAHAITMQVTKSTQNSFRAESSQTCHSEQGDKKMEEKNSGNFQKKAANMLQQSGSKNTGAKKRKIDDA
Outline: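 RECQ1T1 50 nM; forked duplex (20 bp + 30-nt ss tails) 200 nM, ATP 2 mM final; pH 8.0, 2 mM MgCl2, 2.5 ug/ml poly(dI-dC); 15 min compound preincubation; discontinuous kinetic read over 2 h at RT.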

[24] = Quantitative high throughput screen for delayed death inhibitors of the malarial parasite plastid, 96 hour incubation (AID 488745); note: potency is the fitted concentration of half-maximal effect; nearly all actives have a fitted effect of over 70% in size
Outline: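 Readout is firefly luciferase luminescence from an integrated reporter in P. falciparum; lower signal marks inhibited growth. Cultures at 2% hematocrit and 0.1% parasitemia were treated with compound across two generations (96 h, 37 C, 5% CO2).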

[25] = Quantitative high throughput screen for delayed death inhibitors of the malarial parasite plastid, 48 hour incubation (AID 488752); note: potency is the fitted concentration of half-maximal effect; nearly all actives have a fitted effect of over 65% in size
Outline: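 First, compound was pinned into RPMI 1640 medium containing 0.5% Albumax. Next, reporter-parasite-infected erythrocytes were added to 2% hematocrit and 0.1% parasitemia. After 48 h at 37 C under 5% CO2, luciferase detection reagent was added and luminescence read.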

[26] = target: M-phase phosphoprotein 8 (Homo sapiens) (UniProt Q99549); experiment: qHTS Validation Assay for Inhibitors for MPP8 Chromodomain Interactions with Methylated Histone Tails (AID 488949); note: potency is the fitted concentration of half-maximal effect; nearly all actives have a fitted effect of over 55% in size
Outline: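 50 nM MPP8 + 50 nM b-H3K9me3 peptide, PBS pH 7.4/0.01% Tween-20, 30 min RT; + cpd 30 min RT; + AlphaScreen donor/Ni-chelate acceptor beads 10 ug/mL final, 30 min dark; luminescence read.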

[27] = target: Thyrotropin receptor (Homo sapiens) (UniProt P16473); experiment: qHTS Assay for Antagonists of the Thyroid Stimulating Hormone Receptor (AID 488980); note: 0% is about no effect
Outline: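 Readout is cAMP by HTRF competition between cellular cAMP and cAMP-d2 for a cryptate-labelled antibody. Antagonism was assessed in TSHR-transfected HEK293 cells stimulated with 4 nM TSH (EC80, final) in the presence of RO 20-1724.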

[28] = target: Thyrotropin-releasing hormone receptor (Homo sapiens) (UniProt P34981); experiment: qHTS for Small Molecule Agonists and Allosteric Enhancers of Human TRH Receptor: Validation Screen for Agonists (AID 493127;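 active = calcium activation more than 3 SD above the typical response in the agonist read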;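 note: intracellular calcium rise by fluo-8 fluorescence before TRH EC20 addition; 0% is about no effect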); settings: TRH receptor agonist cell assay; at 2 µM; active compounds read high
Sequence of Thyrotropin-releasing hormone receptor (Homo sapiens) (P34981 whole entry, looked up): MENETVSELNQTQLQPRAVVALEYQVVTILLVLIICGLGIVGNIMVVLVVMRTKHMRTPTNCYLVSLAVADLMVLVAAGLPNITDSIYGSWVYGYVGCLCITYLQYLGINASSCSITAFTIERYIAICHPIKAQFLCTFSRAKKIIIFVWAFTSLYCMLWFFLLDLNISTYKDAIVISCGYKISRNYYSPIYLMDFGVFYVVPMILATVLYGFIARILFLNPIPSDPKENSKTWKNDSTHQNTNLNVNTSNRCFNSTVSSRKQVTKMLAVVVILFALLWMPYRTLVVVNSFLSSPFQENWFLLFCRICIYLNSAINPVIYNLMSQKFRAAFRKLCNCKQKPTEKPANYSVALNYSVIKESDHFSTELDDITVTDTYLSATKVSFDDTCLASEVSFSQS
Outline: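 Compounds are added by online pintool to dye-loaded TRHR cells while fluorescence is recorded every second. A rise in calcium signal during the agonist read marks activation; a later 10 nM TRH addition (EC20) serves the separate enhancer mode.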

[29] = target: Galactokinase (Homo sapiens) (UniProt P51570); experiment: qHTS Validation Assay for Inhibitors of Human Galactokinase (GALK) (AID 493189); note: 0% is about no effect
Outline: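 5 nM GALK / 100 uM galactose / 35 uM ATP, 20 mM HEPES pH8.0, 5 mM MgCl2, 60 mM NaCl, 1 mM DTT, 0.01% BSA (final). RT 1 h; Kinase-Glo Plus luminescence.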

[30] = target: Voltage-gated inwardly rectifying potassium channel KCNH2 (Homo sapiens) (UniProt Q12809); experiment: qHTS Assay for Small Molecule Inhibitors of the Human hERG Channel Activity (AID 588834);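 note: potency is the fitted concentration of half-maximal effect; lower thallium flux fluorescence means stronger hERG block; nearly all actives have a fitted effect of over 50% in size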
Sequence of Voltage-gated inwardly rectifying potassium channel KCNH2 (Homo sapiens) (Q12809 whole entry, looked up): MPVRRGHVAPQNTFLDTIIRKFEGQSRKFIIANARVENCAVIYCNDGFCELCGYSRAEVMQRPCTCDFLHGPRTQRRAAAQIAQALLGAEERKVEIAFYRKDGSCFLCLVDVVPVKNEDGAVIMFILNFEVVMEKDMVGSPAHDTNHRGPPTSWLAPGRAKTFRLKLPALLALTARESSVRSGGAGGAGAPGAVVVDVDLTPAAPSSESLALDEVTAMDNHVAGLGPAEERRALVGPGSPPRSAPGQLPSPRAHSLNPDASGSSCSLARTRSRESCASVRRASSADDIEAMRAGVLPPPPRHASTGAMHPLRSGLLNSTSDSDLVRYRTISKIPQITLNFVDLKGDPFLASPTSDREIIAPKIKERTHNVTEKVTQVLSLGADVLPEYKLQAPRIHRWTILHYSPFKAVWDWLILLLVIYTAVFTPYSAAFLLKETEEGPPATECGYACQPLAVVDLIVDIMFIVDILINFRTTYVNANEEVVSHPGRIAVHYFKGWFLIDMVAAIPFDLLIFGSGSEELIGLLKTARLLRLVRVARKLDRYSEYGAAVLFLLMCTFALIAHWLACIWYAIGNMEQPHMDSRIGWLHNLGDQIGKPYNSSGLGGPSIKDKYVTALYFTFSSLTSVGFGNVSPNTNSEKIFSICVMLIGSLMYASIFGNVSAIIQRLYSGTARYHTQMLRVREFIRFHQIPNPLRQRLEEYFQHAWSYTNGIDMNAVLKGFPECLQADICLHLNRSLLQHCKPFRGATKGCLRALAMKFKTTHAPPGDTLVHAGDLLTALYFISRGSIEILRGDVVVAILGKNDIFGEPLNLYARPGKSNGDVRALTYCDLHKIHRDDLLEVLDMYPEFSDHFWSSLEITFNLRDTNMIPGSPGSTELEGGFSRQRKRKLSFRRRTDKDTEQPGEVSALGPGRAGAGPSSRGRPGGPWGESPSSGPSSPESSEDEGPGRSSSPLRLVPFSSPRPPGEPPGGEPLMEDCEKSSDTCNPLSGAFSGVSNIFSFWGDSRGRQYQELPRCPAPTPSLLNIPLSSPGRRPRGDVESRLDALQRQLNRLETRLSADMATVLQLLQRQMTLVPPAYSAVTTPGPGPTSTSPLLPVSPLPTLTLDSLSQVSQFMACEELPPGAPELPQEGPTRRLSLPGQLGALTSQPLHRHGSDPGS
Outline: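 Step 1: BacMam hERG transduction of U2OS, 4 hrs RT. Step 2: overnight 37 °C, plate 2000 cells/well, 4 hr. Step 3: FluxOR load, compound 10 min, stimulate, read fluorescence.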

CC(C)CN(C)c1nc(N)c(C(=O)N=C(N)N)nc1Cl
inactive: activity change, negative = inhibition [2] -14% [at 38 µM] | activity, negative = inhibition [3] -2.92% [at 38 µM] | Potency [4] > 46 µM | outcome [5] | Potency [6] | outcome [7] | Potency [8] | Potency [9] | Potency [10] | outcome [11] | outcome [12] | outcome [13] | outcome [14] | Potency [15] | Potency [16] | Potency [23] | outcome [27] | activation [28] 0.812% | outcome [29]
active: Potency [1] 794 nM | Potency [17] 11.2 µM | Potency [18] 11.2 µM | Potency [19] 3.98 µM | Potency [20] 7.08 µM | Potency [21] 2.82 µM | Potency [22] 8.91 µM | Potency [24] 8.28 µM | Potency [25] 10.4 µM | Potency [26] 44.7 µM | Potency [30] 2 µM
